Experiments:
Assay in all cases: PBM binding z-score (relative to random genomic background probes); higher = stronger binding; sequences stand for … in GC…GCGATTGACAGCGTAGAATGAAGG
[1] = system: FXR:RXRa (NR concentration 270 nM, RXRa partner concentration 90 nM)
Method in brief: (§1)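 Custom Agilent 4×180K protein-binding microarrays carried double-stranded probes. Their 34-nt variable regions held direct-repeat seeds, single-nucleotide variants, half-site ablations and random human genomic background sequences. Arrays were incubated 1 h with ligand-free nuclear receptor dimers in PBS pH 7.4, 2% milk, 0.02% Triton X-100, 1 mM DTT, 0.2 mg/mL BSA and 0.4 mg/ml salmon testes DNA. Antibodies against each partner (one per run) detected binding, and scanned fluorescence was regression-normalized. Binding z-scores use random background probes as reference.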

[2] = system: LXRa:RXRa (NR concentration 270 nM, RXRa partner concentration 90 nM)
Method in brief: as §1

[3] = system: LXRa homodimer (NR concentration 270 nM)
Method in brief: as §1

[4] = system: LXRb:RXRa (NR concentration 270 nM, RXRa partner concentration 90 nM)
Method in brief: as §1

[5] = system: LXRb homodimer (NR concentration 270 nM)
Method in brief: as §1

[6] = system: PPARa:RXRa (NR concentration 270 nM, RXRa partner concentration 90 nM)
Method in brief: as §1

[7] = system: PPARg:RXRa (NR concentration 180 nM, RXRa partner concentration 90 nM)
Method in brief: as §1

[8] = system: PPARg:RXRa 270nM:90nM, anti-RXR (NR concentration 270 nM, RXRa partner concentration 90 nM)
Method in brief: as §1

[9] = system: PPARg:RXRa 30nM:10nM, anti-RXR (NR concentration 30 nM, RXRa partner concentration 10 nM)
Method in brief: as §1

[10] = system: PPARg:RXRa 90nM:30nM, anti-RXR (NR concentration 90 nM, RXRa partner concentration 30 nM)
Method in brief: as §1

[11] = system: PPARg:RXRa DBDmut IVT, anti-RXR (DBD mutation: RXRa K156A/R161A, NR concentration 270 nM, RXRa partner concentration 90 nM)
Method in brief: as §1

[12] = system: PPARg:RXRa IVT, anti-PPARg (NR concentration 270 nM, RXRa partner concentration 90 nM)
Method in brief: as §1

[13] = system: PPARg DBDmut:RXRa IVT, anti-PPARg (DBD mutation: PPARg1 K132A/R137A, NR concentration 270 nM, RXRa partner concentration 90 nM)
Method in brief: as §1

[14] = system: PPARg DBDmut IVT, anti-PPARg (DBD mutation: PPARg1 K132A/R137A, NR concentration 270 nM)
Method in brief: as §1

[15] = system: PPARg homodimer (NR concentration 180 nM)
Method in brief: as §1

[16] = system: PXR:RXRa (NR concentration 270 nM, RXRa partner concentration 90 nM)
Method in brief: as §1

[17] = system: PXR homodimer (NR concentration 270 nM)
Method in brief: as §1

[18] = system: RARa:RXR (NR concentration 270 nM, RXRa partner concentration 90 nM)
Method in brief: as §1

[19] = system: RARa homodimer (NR concentration 270 nM)
Method in brief: as §1

[20] = system: RARb:RXRa (NR concentration 270 nM, RXRa partner concentration 90 nM)
Method in brief: as §1

Sequence	PBM binding z-score [1]	PBM binding z-score [2]	PBM binding z-score [3]	PBM binding z-score [4]	PBM binding z-score [5]	PBM binding z-score [6]	PBM binding z-score [7]	PBM binding z-score [8]	PBM binding z-score [9]	PBM binding z-score [10]	PBM binding z-score [11]	PBM binding z-score [12]	PBM binding z-score [13]	PBM binding z-score [14]	PBM binding z-score [15]	PBM binding z-score [16]	PBM binding z-score [17]	PBM binding z-score [18]	PBM binding z-score [19]	PBM binding z-score [20]
GGAACAAGGGCAAGTTGATAGCAGAGTTTGATGG	0.62	0.417	0.0737	0.264	-0.0748	0.929	1.04	0.726	0.251	0.632	2.92	1.97	-0.205	-0.563	0.831	0.589	1.08	0.364	0.91	2.71
GCTGCTAGGTCAACTGATGGTCAGCAAAAGCTCG	4.32	3.25	0.157	2.12	0.113	3.81	2.95	3.41	0.384	2.37	4.86	3.95	-0.344	0.121	1.67	1.68	-0.304	2.93	0.266	4.52
ACTATTAGTTGACTTAGGGCATCCGATACGACGC	-0.0291	0.0994	0.216	-0.154	0.3	-0.203	0.827	0.149	0.353	0.396	0.311	0.614	1.03	0.574	0.0693	0.114	0.228	0.0202	0.624	0.643
ACTAGCAGGCCAAGTTTGGGTCAATCAAACAAAG	0.471	0.228	-0.484	0.918	-1.03	1.55	-0.0982	0.263	-0.327	-0.105	0.842	0.959	-0.753	-0.879	0.326	0.526	-0.382	1.33	-0.558	1.65
ATCTCTAGGTACAGTTCAGTGAAAGATCGATAGA	0.629	0.639	0.57	0.6	1.26	0.51	0.382	0.647	0.518	0.644	0.631	0.726	1.18	1.5	0.523	0.814	0.988	0.458	1.24	0.918
ATCTCTAGGTAAAGATAGTTCAGTGAGTGCAAAT	-0.0159	4.06	1.22	0.833	0.569	0.673	0.242	0.661	0.182	0.714	2.29	1.9	0.931	0.67	0.928	3.93	11.4	0.596	0.987	0.924
TCGAGTAGGTTTGTCGGGGCATTCAGCCAACATA	0.314	0.103	0.0222	0.558	-0.504	0.326	-0.493	0.144	1.1	0.717	0.713	0.173	-1.6	-0.328	0.186	0.311	-0.236	0.224	-0.837	0.0444
ACAGACAGGTTATGAAGGTAACTCAGGCTATCAT	0.409	0.85	0.14	0.672	0.2	1.21	0.876	0.402	-0.0537	0.403	0.3	0.659	0.714	0.581	0.432	0.377	0.271	0.863	0.217	0.899
GCTGCTAGGTCTGGTTGGTCAGCTAACGGGTACG	-0.623	-0.65	-0.365	-0.912	-0.475	-0.774	-0.79	-0.447	-1.15	-0.815	-0.0168	-0.444	-1.29	-0.941	-0.461	-0.762	-0.661	-0.909	-0.893	0.00464
GCTTACGGGTCAGAGGTTATAGCATGAATAGAAT	5.2	3.46	0.404	3.77	0.261	5.92	9.08	7.82	6.2	8.57	2.54	4.73	0.344	0.535	2.65	3.89	0.491	5.92	0.521	3.58
GCATATAGGTAATATAAGGTGAAAGTCCGATTGT	1.9	3.31	0.295	1.14	-0.277	1.81	1.55	1.24	0.669	1.16	3.84	3.32	1.58	0.946	0.929	0.702	0.375	1.78	0.541	0.618
TAGCCTAGATCATTCAGGGGCCAGTATAGAAAGC	-0.33	-0.505	-0.351	-0.00287	-0.168	0.0623	0.276	0.125	-0.256	-0.407	1.21	1.03	-0.343	0.115	-0.77	-0.495	-0.234	0.0251	-0.596	0.0871
CGAAGTAGGTCATCCAGGACAGTGAATACATTGA	4.86	3.19	1.2	2.64	0.447	5.16	8.31	7.05	4.99	6.9	8.36	8.63	3.1	2.28	2.17	2.56	1.49	3.08	0.771	3.82
CGAACTAGGTCAACCAGGACAGTGAATACATTGA	4.29	2.78	0.571	2.31	0.00788	4.98	8.21	6.58	4.17	5.96	8.5	8.35	1.56	1.35	1.73	2.02	0.839	2.3	0.835	4.17

— the supplement of paper PMC6555819
